According to PubChem BioAssay (Tox21):
Values joined by “and” are separate entries in the source; they are usually repeats but may differ in a detail not shown here. Identical values can stand only once. Records with an inconclusive call do not appear. Active and inactive are the calls of the source. Unless noted, calls follow the shape of the dose curve; as a rule, active = well fitted curve in the direction sought with a large enough effect in the repeat runs; inconclusive = weak or mixed curves; inactive = no such curve, though single readings can be large; an effect the other way counts as inactive or inconclusive.

What was measured:
[1] = qHTS assay to test for compound auto fluorescence at 460 nm (blue) in HEK293 cell free culture (AID 720681)
How it was run: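 Compounds were added to cell-free DMEM with 10% FBS and fluorescence read directly. The blue channel used 405 nm excitation and 460 nm emission, with triamterene as the reference fluorophore.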

[2] = qHTS assay to test for compound auto fluorescence at 535 nm (green) in HEK293 cell free culture (AID 720682)
How it was run: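 No cells present: wells hold DMEM supplemented with 10% FBS, into which compound or vehicle is pinned. Green emission is then recorded (485 nm excitation, 535 nm emission) and scaled to fluorescein.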

[3] = qHTS assay to test for compound auto fluorescence at 590 nm (red) in HEK293 cell free culture (AID 720683)
How it was run: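 Cell-free wells of DMEM with 10% FBS received compound, and intrinsic fluorescence was read at excitation/emission 540/590 nm. Values expressed as equivalence to Rose Bengal sodium.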

[4] = qHTS assay to test for compound auto fluorescence at 590 nm (red) in HepG2 cell free culture (AID 720684)
How it was run: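 Compound was pinned into wells holding MEM with 10% FBS and no cells, and red fluorescence was read at Ex/Em 540/590 nm. Signal is expressed as auto fluorescence equivalency relative to Rose Bengal sodium.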

[5] = qHTS assay to test for compound auto fluorescence at 460 nm (blue) in HepG2 cell free culture (AID 720685)
How it was run: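 Compound (23 nL) or DMSO pinned into cell-free MEM with 10% FBS; blue fluorescence read at 405/460 nm excitation/emission, expressed as auto-fluorescence equivalency to triamterene.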

[6] = qHTS assay to test for compound auto fluorescence at 535 nm (green) in HepG2 cell free culture (AID 720686)
[7] = qHTS assay to test for compound auto fluorescence at 460 nm (blue) in HepG2 cells (AID 720687)
How it was run: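 HepG2 cells in MEM with 10% FBS, attached overnight at 37 C, were exposed to compound or DMSO for 1 hr at 37 C, 5% CO2. Blue fluorescence was read at 405/460 nm, with triamterene as reference fluorophore.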

[8] = qHTS assay to identify small molecule antagonists of the glucocorticoid receptor (GR) signaling pathway - cell viability counter screen (AID 720693); also: nearly all actives have a fitted effect of over 55% in size
[9] = qHTS assay for identifying genotoxic compounds that show differential cytotoxicity against isogenic chicken DT40 cell lines with known DNA damage response pathways - Rev3 mutant cell line (AID 743014); also: nearly all actives have a fitted effect of over 55% in size; also: potency is read from the fitted curve at half-maximal effect
[10] = qHTS assay for identifying genotoxic compounds that show differential cytotoxicity against isogenic chicken DT40 cell lines with known DNA damage response pathways - Rad54/Ku70 mutant cell line (AID 743015); also: nearly all actives have a fitted effect of over 60% in size; also: potency is read from the fitted curve at half-maximal effect
[11] = qHTS assay to identify small molecule antagonists of the androgen receptor (AR) signaling pathway using the MDA cell line - cell viability counter screen (AID 743041; also: nearly all actives have a fitted effect of over 45% in size; also: potency is read from the fitted curve at half-maximal effect)
How it was run: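 MDA-kb2 AR-luc cells (MMTV-luciferase, AR/GR responsive) treated with compounds plus R1881 agonist for 16 h at 37C. CellTiter-Fluor added at 15.5 h; fluorescence read after 30 min in the same wells.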

[12] = target: Glucocorticoid receptor (Homo sapiens) (UniProt P04150); assay: qHTS assay to identify small molecule antagonists of the glucocorticoid receptor (GR) signaling pathway (AID 720692; active = well fitted inhibition curve with a large enough effect in the signal ratio in the repeat runs, not every such curve was filed as active; the % refers to the signal ratio)
How it was run: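 Dexamethasone (5 nM final) stimulated a stably integrated GRE-beta-lactamase reporter in HeLa cells during 18 h co-incubation with compounds; signal was quantified as fluorescence intensity of B/G FRET substrate after 2 h.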

[13] = qHTS assay for identifying genotoxic compounds that show differential cytotoxicity against isogenic chicken DT40 cell lines with known DNA damage response pathways - wild type cell line (AID 743012); also: nearly all actives have a fitted effect of over 60% in size; also: potency is read from the fitted curve at half-maximal effect
How it was run: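 Using parental DT40 (300 cells/well), compounds delivered in DMSO incubate 40 h at 37 C/5% CO2. CellTiter-Glo reagent then stands 30 min at room temperature, and luminescence gives cell viability.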

[14] = qHTS assay to identify small molecule antagonists of the androgen receptor (AR) signaling pathway - cell viability counter screen (AID 743033; also: nearly all actives have a fitted effect of over 45% in size)
[15] = target: Glucocorticoid receptor (Homo sapiens) (UniProt P04150); assay: qHTS assay to identify small molecule agonists of the glucocorticoid receptor (GR) signaling pathway (AID 720691; active = well fitted activation curve with a large enough effect in the signal ratio in the repeat runs, not every such curve was filed as active; the % refers to the signal ratio)
How it was run: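 Reporter read-out: fluorescence intensity following 2 h room-temperature LiveBLAzer B/G FRET substrate loading. Prior step: GR-bla HeLa cells held 4 h, then treated 18 h at 37 C.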

[16] = target: Androgen receptor (Homo sapiens) (UniProt P10275); assay: qHTS assay to identify small molecule antagonists of the androgen receptor (AR) signaling pathway (AID 743035; active = well fitted inhibition curve with a large enough effect in the signal ratio in the repeat runs, not every such curve was filed as active; the % refers to the signal ratio)
How it was run: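 Using qHTS, AR-UAS-bla GripTite HEK293 cells received compound, then R1881, and were cultured 16 h at 37C/5% CO2 before a 2 h room-temperature LiveBLAzer B/G FRET substrate step and fluorescence measurement.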

[17] = target: Androgen receptor (Homo sapiens) (UniProt P10275); assay: qHTS assay to identify small molecule agonists of the androgen receptor (AR) signaling pathway (AID 743036; active = well fitted activation curve with a large enough effect in the signal ratio in the repeat runs, with a control signal flat, not every such curve was filed as active; the % refers to the signal ratio)
How it was run: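 Quantitative HTS of the Tox21 10K library in HEK293 cells bearing a stably integrated UAS-controlled beta-lactamase reporter. Compound exposure lasted 16 h at 37C. Reporter activity was detected by FRET substrate fluorescence after 2 h at room temperature.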

[18] = target: Androgen receptor (Homo sapiens) (UniProt P10275); assay: qHTS assay to identify small molecule agonists of the androgen receptor (AR) signaling pathway using the MDA cell line (AID 743040; also: nearly all actives have a fitted effect of over 20% in size)
How it was run: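 MDA-kb2 breast carcinoma cells carrying MMTV-luciferase (responsive to AR and GR), plated 5 h then treated 16 h with compounds at 37C, 0% CO2. Read-out was ONE-Glo luminescence after 30 min at room temperature.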

[19] = target: Androgen receptor (Homo sapiens) (UniProt P10275); assay: qHTS assay to identify small molecule antagonists of the androgen receptor (AR) signaling pathway using the MDA cell line (AID 743042; also: nearly all actives have a fitted effect of over 55% in size)
How it was run: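 MDA-kb2 breast carcinoma cells carrying MMTV-luciferase (AR/GR responsive) were co-treated with compounds and the agonist R1881 for 16 h at 37C. Inhibition read as ONE-Glo luminescence; CellTiter-Fluor fluorescence measured in parallel for cytotoxicity.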
% is scaled to controls: 0 for no effect and ±100 for the full control effect.

Chain of Androgen receptor (Homo sapiens) (P10275 whole entry, looked up): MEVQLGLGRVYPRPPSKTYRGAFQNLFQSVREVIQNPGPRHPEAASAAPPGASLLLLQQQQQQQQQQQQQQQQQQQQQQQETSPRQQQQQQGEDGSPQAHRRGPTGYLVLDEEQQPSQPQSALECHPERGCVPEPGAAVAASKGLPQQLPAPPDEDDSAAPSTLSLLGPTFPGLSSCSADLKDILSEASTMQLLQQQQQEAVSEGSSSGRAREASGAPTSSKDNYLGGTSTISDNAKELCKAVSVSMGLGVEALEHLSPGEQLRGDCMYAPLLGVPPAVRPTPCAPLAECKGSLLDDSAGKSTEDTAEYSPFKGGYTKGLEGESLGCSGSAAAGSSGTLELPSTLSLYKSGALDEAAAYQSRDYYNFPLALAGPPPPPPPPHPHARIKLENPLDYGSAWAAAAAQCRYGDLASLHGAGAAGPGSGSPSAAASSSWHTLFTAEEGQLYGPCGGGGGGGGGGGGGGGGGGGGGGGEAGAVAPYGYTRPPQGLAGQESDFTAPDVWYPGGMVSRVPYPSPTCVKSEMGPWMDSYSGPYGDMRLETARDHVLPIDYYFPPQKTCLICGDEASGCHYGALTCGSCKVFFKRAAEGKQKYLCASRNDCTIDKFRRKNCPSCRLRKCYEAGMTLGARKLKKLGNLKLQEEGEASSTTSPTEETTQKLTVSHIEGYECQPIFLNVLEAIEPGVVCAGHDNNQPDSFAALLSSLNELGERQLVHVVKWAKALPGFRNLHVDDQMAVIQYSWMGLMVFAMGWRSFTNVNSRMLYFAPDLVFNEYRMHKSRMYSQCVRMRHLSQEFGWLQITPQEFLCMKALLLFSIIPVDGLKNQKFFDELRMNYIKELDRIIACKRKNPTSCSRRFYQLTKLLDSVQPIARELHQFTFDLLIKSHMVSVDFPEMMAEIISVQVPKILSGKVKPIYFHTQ
Chain of Glucocorticoid receptor (Homo sapiens) (P04150 whole entry, looked up): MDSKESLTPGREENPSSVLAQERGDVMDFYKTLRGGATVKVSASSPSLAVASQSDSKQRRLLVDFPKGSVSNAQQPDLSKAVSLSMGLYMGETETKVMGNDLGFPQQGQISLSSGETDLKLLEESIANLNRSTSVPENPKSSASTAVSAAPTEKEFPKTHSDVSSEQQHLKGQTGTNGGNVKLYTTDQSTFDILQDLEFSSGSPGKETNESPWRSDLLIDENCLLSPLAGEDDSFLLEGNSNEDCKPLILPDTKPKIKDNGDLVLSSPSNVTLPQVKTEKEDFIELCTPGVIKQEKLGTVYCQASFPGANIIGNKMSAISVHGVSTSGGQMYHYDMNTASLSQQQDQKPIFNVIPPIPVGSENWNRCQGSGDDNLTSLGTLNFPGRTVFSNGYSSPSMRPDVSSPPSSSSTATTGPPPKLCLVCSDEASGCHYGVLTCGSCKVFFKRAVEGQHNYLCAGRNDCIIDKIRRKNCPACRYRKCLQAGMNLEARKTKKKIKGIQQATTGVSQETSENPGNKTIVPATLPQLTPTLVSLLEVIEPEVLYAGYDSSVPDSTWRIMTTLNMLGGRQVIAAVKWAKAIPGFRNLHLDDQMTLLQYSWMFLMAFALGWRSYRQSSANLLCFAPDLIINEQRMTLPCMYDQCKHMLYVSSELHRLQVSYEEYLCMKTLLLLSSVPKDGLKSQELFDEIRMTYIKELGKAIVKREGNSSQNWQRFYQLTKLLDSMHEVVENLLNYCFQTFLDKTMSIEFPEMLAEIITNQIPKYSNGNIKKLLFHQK

CC1=CC(=C(c2ccc(N)cc2)c2ccc(N)cc2)C=CC1=N
inactive: Potency [1] | outcome [2] | outcome [3] | outcome [4] | outcome [5] | outcome [6] | outcome [7] | Potency [8]
active: Potency [9] 5.96 µM and 3.1 µM | Potency [10] 5.96 µM | Potency [11] 7.5 µM

C=CCCC
inactive: Potency [1] | outcome [2] | outcome [3] | outcome [4] | outcome [5] | outcome [7] | Potency [12] | Potency [8] | Potency [13] | Potency [9] | Potency [10] | Potency [14] | Potency [11]

COc1cccc([C@H](O)C2CCN(CCc3ccc(F)cc3)CC2)c1OC
inactive: Potency [1] | outcome [2] | outcome [3] | outcome [5] | outcome [6] | outcome [7] | Potency [8] | Potency [14]
active: Potency [13] 27.3 µM | Potency [9] 1.72 µM | Potency [10] 4.33 µM

O=C(O)c1cc(C(=O)O)c(C(=O)O)cc1C(=O)O
inactive: Potency [1] | outcome [2] | outcome [3] | outcome [4] | outcome [5] | outcome [7] | Potency [15] | Potency [12] | Potency [8] | Potency [9] | Potency [10] | Potency [14] | Potency [16] | outcome [17] | outcome [18] | Potency [11] | Potency [19]

NC(=O)c1cc[n+](CC2=C(C(=O)[O-])N3C(=O)[C@@H](NC(=O)Cc4cccs4)[C@H]3SC2)cc1
inactive: fluorescence, % of fluorescent control [1] 0.628% [at 18.6 µM] | activity change [2] 0.0615% [at 18.6 µM] | fluorescence, % of fluorescent control [3] 0.0033% [at 18.6 µM] | fluorescence, % of Rose Bengal [4] 0.512% [at 18.6 µM] | fluorescence, % of fluorescent control [5] 0.491% [at 18.6 µM] | fluorescence, % of fluorescein control [6] -0.0061% [at 18.6 µM] | fluorescence, % of fluorescent control [7] 0.406% [at 18.6 µM] | Potency [8] | Potency [13] | Potency [9] | Potency [10]

CCCCCCCCS
inactive: Potency [1] | outcome [2] | outcome [3] | outcome [4] | outcome [5] | outcome [6] | outcome [7] | Potency [8] | Potency [9] | Potency [10] | Potency [14]

Cc1ccc2ccccc2c1[N+](=O)[O-]
inactive: Potency [1] | outcome [2] | outcome [3] | outcome [4] | outcome [5] | outcome [6] | outcome [7] | Potency [15] | Potency [8] | Potency [14] | Potency [11]

COC(=O)c1cc(Cl)ccc1[N+](=O)[O-]
inactive: Potency [1] | outcome [2] | outcome [3] | outcome [4] | outcome [5] | outcome [6] | outcome [7] | Potency [12] | Potency [8] | Potency [13] | Potency [10] | Potency [14] | Potency [11]

CC(=O)Nc1ccccc1O
inactive: Potency [1] | outcome [2] | outcome [3] | outcome [4] | outcome [5] | outcome [7] | Potency [8] | Potency [13] | Potency [9] | Potency [10] | Potency [14] | Potency [11]

O=C(Nc1ccc2c(c1)Cc1ccccc1-2)C(F)(F)F
inactive: Potency [1] | outcome [2] | outcome [3] | outcome [4] | outcome [5] | outcome [6] | outcome [7] | Potency [15] | Potency [12] | Potency [8] | Potency [14]
active: Potency [10] 54.5 µM

O=C1c2ccccc2C(=O)c2c1ccc(O)c2O
inactive: Potency [1] | outcome [3] | outcome [4] | outcome [5] | outcome [6] | outcome [7] | Potency [15] | Potency [8] | Potency [13] | Potency [9] | Potency [10] | Potency [14]

CCCC1CCOC(C)S1 (stereo not given)
inactive: Potency [1] | outcome [2] | outcome [3] | outcome [4] | outcome [5] | outcome [6] | outcome [7] | Potency [12] | Potency [8] | Potency [13] | Potency [10] | Potency [14] | Potency [16] | outcome [17] | outcome [18] | Potency [11] | Potency [19]

C=C[Si]1(C)O[Si](C)(C=C)O[Si](C)(C=C)O[Si](C)(C=C)O1 (stereo not given)
inactive: Potency [1] | outcome [3] | outcome [4] | outcome [5] | outcome [6] | outcome [7] | Potency [15] | Potency [8] | Potency [14] | Potency [11]

CCOc1ccccc1O
inactive: Potency [1] | outcome [2] | outcome [3] | outcome [4] | outcome [5] | outcome [6] | outcome [7] | Potency [8] | Potency [13] | Potency [9] | Potency [10] | Potency [14]

CCCCCCC/C=C/C=O
active: Potency [10] 43.3 µM
inactive: Potency [1] | outcome [2] | outcome [3] | outcome [4] | outcome [5] | outcome [6] | outcome [7] | Potency [15] | Potency [8] | Potency [9] | Potency [14]
